Compounds with a hit are over-represented: about 10% of the library has one in this group of screens.
SARS PLpro yeast: SARS-CoV PLP inhibition in yeast; S. cerevisiae expressing SARS-CoV PLpro, growth rescue; Potency, µM (top dose mostly 32.9 µM), most hits filed as activators; actives 0.19% (n = 330,000); AID 485353; also: nearly all actives have a fitted effect of over 55% in size
Pf growth 48h: P. falciparum growth inhibition at 48 hours (one generation); actives 5.9% (n = 310,000); AID 504832; P. falciparum luciferase growth in erythrocytes, 48 h; Potency, µM (doses to about 28.7 µM), most hits filed as inhibitors; active = well fitted inhibition curve with a large enough effect; inconclusive = small, poorly fitted or top-dose-only effect, or another doubt; inactive = no such curve, though single readings can be large or run the other way
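Cell-based growth assay: transgenic P. falciparum expressing firefly luciferase, cultured in red cells within RPMI 1640 containing 0.5% w/v Albumax, 24 mM bicarbonate and gentamycin. A drop in luciferase activity indicates inhibition.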
NS1 inh: inhibitors of influenza NS1 protein function; Potency, µM (top dose mostly 46.1 µM); actives 0.4% (n = 270,000); also: actives are rising curves; nearly all actives have a fitted effect of over 50% in size
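Growth recovery, yeast-based: influenza A NS1 expressed in S. cerevisiae causes slow growth, and suppressors are detected by OD600. The parent strain without NS1 is used as positive control.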
Pf growth 96h: P. falciparum growth inhibition at 96 hour, primary screen for plastid delayed-death inhibitors. P. falciparum luciferase reporter growth, 96 h. Potency, µM (highest dose often 28.7 µM), most hits filed as inhibitors. actives 6.9% (n = 320,000); active = well fitted inhibition curve with a large enough effect; inconclusive = small, poorly fitted or top-dose-only effect, or another doubt; inactive = no such curve, though single readings can be large or run the other way
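Luminescence readout: decreased luciferase signal marks inhibited growth of reporter-expressing P. falciparum in infected red cells (2% hematocrit, 0.05% parasitemia final), exposed to compound two generations (96 h, 37 C, 5% CO2).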
Hits are given with their value; – = inactive; ? = inconclusive; · = not tested or not shown; [ ] = remark or other dose. Unless noted, calls follow the shape of the full dose curve.

SMILES	SARS PLpro yeast	Pf growth 48h	NS1 inh	Pf growth 96h
COc1ccc(-c2nc(C#N)c(NCCc3ccccc3)o2)cc1	–	–	–	–
CCOc1ccc(CNc2ccc3c(c2)ncn3C)cc1	–	–	–	10.4µM
C=CCN1CCN(C(=O)CCc2ccccc2)CC1	–	–	–	–
CCSc1nc2sc3c(c2c(=O)n1C1CCCCC1)CCN(C)C3	–	1.31µM	–	–[5.75 µM]
CCOC(=O)C1=CN(Cc2ccco2)S(=O)(=O)N(CC)C1c1ccc(C(F)(F)F)cc1 (stereo unspecified)	–	·	·	·
CCCCCCSc1ccc(-c2nc3cc(C)ccn3c2NC2CCCCC2)cc1	–	·	·	·
CC(C)(C)c1ccc(OCc2ccc(C(=O)Nc3cccnc3)o2)cc1	–	?	–	–
COc1ccc(-c2[nH]ncc2CN(C)C(C)c2cccs2)c(F)c1 (stereo unspecified)	–	–	–	12µM
Cc1noc(C)c1COc1ccccc1C(=O)NCCOc1ccccc1F	–	–	·	–
CC(=O)C(C(C)=O)c1c(Cl)c(O)c(O)c2c(C(=O)c3ccccc3)coc12	–	·	–	2.6µM
O=C(Nc1ccc(N2CCN(C(=O)c3cccs3)CC2)cc1)c1cccnc1	–	?	–	2.9µM
COc1ccc(-n2nc(C(=O)NCC(=O)Nc3ccccn3)c3ccccc3c2=O)cc1	–	–	–	–
CCOc1ccc(CCNC(=O)c2cc(=O)[nH]c3ccc(S(=O)(=O)N(CC)CC)cc23)cc1OCC	–	15µM	–	?
Cc1ccc(OCC(O)Cn2c(=N)n(CCN3CCOCC3)c3ccccc32)cc1 (stereo unspecified)	–	?	–	–
CCOc1ccc(/C=N/n2cnnc2)cc1	–	–	–	·
COc1ccc(CCNC(=O)C2CCCN(S(=O)(=O)c3cnc[nH]3)C2)cc1OC (stereo unspecified)	–	·	?	13µM
N#CCc1nn(-c2ccc(Cl)cc2)c(N)c1C#N	–	–	–	13.1µM
CC(NC(=O)COc1ccc(S(=O)(=O)N2CCOCC2)cc1)c1ccccc1 (stereo unspecified)	–	?	·	?
COCCCn1c(N)c(C(=O)NCc2ccco2)c2nc3ccccc3nc21	–	9.28µM	–	?
Cc1ccccc1CN1C(=O)Nc2ccccc2C(=O)N1C(C)(C)C	–	–	–	·
CC(C)(C)OC(=O)N1CCC[C@H]1c1nnc(SCc2c(Cl)cccc2Cl)o1	–	9.3µM	–	?
CCOc1ccc(CCNC(=O)c2ccc(CNS(=O)(=O)c3ccccc3)cc2)cc1OCC	–	?	–	8.3µM
COc1ccccc1N1CCN(CCC(=O)Nc2ccc(F)cc2)CC1	–	–	–	–
Cc1ccc(S(=O)(=O)N(CC(=O)N2CCC(C)CC2)c2ccccc2)cc1	–	11.7µM	–	–
CSc1nc2sc3c(c2c(=O)n1C1CCCCC1)CCN(C)C3	–	?	–	?
SMILES	SARS PLpro yeast	Pf growth 48h	NS1 inh	Pf growth 96h
O=C(Cn1ncn2c(cc3sccc32)c1=O)NC1CCCC1	–	–	–	8.28µM
CCOC(=O)C(NC(C)=O)C(OC(C)=O)c1cccc([N+](=O)[O-])c1 (stereo unspecified)	–	–	–	–
COc1ccc2cc(C(=O)C3CCCN(Cc4cnc(N5CCOCC5)s4)C3)ccc2c1 (stereo unspecified)	–	?	–	–
O=C(O)c1cc(S(=O)(=O)N2CCN(C(=O)c3ccco3)CC2)c(Cl)cc1Cl	–	?	–	?
CCCCNC(=O)c1oc2ccc(S(=O)(=O)N3CCCC3)cc2c1C	–	?	–	?
Cn1c(SCC(=O)Nc2ccc3nc(SCC(=O)NC4CC4)sc3c2)nnc1-c1ccccc1	–	?	–	?
Cc1cc([N+](=O)[O-])cc(C)c1OCC(=O)N/N=C/c1ccc(OC(=O)c2ccccc2Br)cc1	–	–	–	10µM
Cc1c(-c2ccccc2)[n+](=O)c(-c2ccco2)c(C)n1[O-]	–	–	–	5.22µM
COCc1ccc(CN2CCCC(C(=O)c3sccc3C)C2)o1 (stereo unspecified)	–	–	–	14.7µM
CC(=O)c1ccc(N2CCN(C(=O)C3CCCN(S(=O)(=O)c4cnc[nH]4)C3)CC2)cc1 (stereo unspecified)	–	?	–	5.9µM
S=C(N/N=C/c1ccc2c(c1)OCO2)NC1CC2CCC1C2 (stereo unspecified)	–	2.1µM	–	2.6µM
CCCCNc1c2c(nc3c(-c4ccccc4)c(C)nn13)CCC2	–	·	–	9.3µM
COCCCn1c(N)c(C(=O)OC(C)COC)c2nc3ccccc3nc21 (stereo unspecified)	–	–	–	?
COc1ccccc1NC(=O)c1cn(CCC#N)nc1-c1ccc(F)cc1	–	–	–	12µM
CC(C)Oc1ccccc1/C=N/NC(=O)c1ccc(F)cc1	–	–	–	–
CCN1C(=O)C(CC(=O)N2CCN(C(c3ccccc3)c3ccccc3)CC2)N(CC)C1=O (stereo unspecified)	–	12µM	–	?
O=C(c1ccccc1F)N1CCN(C(=O)C(c2ccccc2)c2ccccc2)CC1	–	–	–	0.29µM
CC(NC(=O)OCc1ccccc1)C(=O)OCN1C(=O)c2ccccc2C1=O (stereo unspecified)	–	–	–	11.7µM
Cc1c(C)n(CC(O)CN2CCCCCC2)c2ccccc12 (stereo unspecified)	–	?	–	–
CC(=O)Nc1ccc(Nc2nnc(-c3ccc(C)c(S(=O)(=O)NCC4CCCO4)c3)c3ccccc23)cc1 (stereo unspecified)	–	1µM	–	1.2µM
CC(C)Sc1nc(N)c2c3c(sc2n1)CN(C)CC3	–	1.04µM	–	·
CC(/C=N/NC(=O)c1nnn(-c2nonc2N)c1C(C)C)=C\c1ccco1	–	–	–	–
CS(=O)(=O)c1cccc(-c2csc(N3CCC(C(N)=O)CC3)n2)c1	–	?	·	–
CCC(CC)NC(=O)CO/N=C/c1ccccc1OC(F)F	–	–	–	–
CCCCCc1n[nH]c2c1CCCC2	–	–	–	–
SMILES	SARS PLpro yeast	Pf growth 48h	NS1 inh	Pf growth 96h
O=c1c2ccccc2nc(/C=C/c2ccc(O)cc2)n1-c1ccccc1O	–	9.3µM	–	?
COc1ccccc1C(=O)COC(=O)CN1C(=O)NC2(CCCC2)C1=O	–	–	·	–
CCN1CCN(S(=O)(=O)c2ccc(Cl)c(C(=O)Nc3ccc(OC(F)F)cc3)c2)CC1	–	–	–	?
CCN(C(=O)CN1C(=O)NC(c2ccccc2)(c2ccccc2)C1=O)c1ccccc1	–	13µM	–	?
COc1ccccc1NC(=O)C1=C(C)NC(SCC(=O)c2ccccc2)=C(C#N)C1c1ccco1 (stereo unspecified)	–	9.28µM	–	·
O=C(Nc1ccc(OC(F)(F)F)cc1)C1CCCN(C(=O)c2ccc(Cl)cc2)C1 (stereo unspecified)	–	?	·	?
Cc1nn2c(NCCCN3CCOCC3)c3c(nc2c1-c1ccccc1)CCC3	–	?	–	–
C=C1SC(=Nc2ccccc2Cl)N(C(=O)c2sc3ccccc3c2Cl)C1(C)C	–	?	–	?
COc1ccc(C(=O)Nc2nnc(Cc3ccccc3)s2)c(OC)c1	–	?	–	–
Cc1cc(C)n(-c2ccc(NC(=O)C3CCCCN3C(=O)c3ccoc3)cc2)n1 (stereo unspecified)	–	–	–	9.3µM
